PubChem BioAssay (Tox21)
Results filed as inconclusive are left out. More than one record can exist for a structure, and the calls need not agree. The source made the active and inactive calls. Calls come from the whole dose curve.

Columns and labels:
[1] = target: Acetylcholinesterase (Homo sapiens) (UniProt P22303); test: Acetylcholinesterase (AChE) small molecule antagonists: colormetric cell-based qHTS assay (AID 1347395); note: nearly all actives have a fitted effect of over 30% in size
Summary of the method: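 SH-SY5Y cells, plated overnight at 37 C, were exposed to compounds for 30 min at 37 C and 5% CO2. Acetylthiocholine plus DTNB was then added, and thiocholine from endogenous AChE was quantified colorimetrically after 90 min at 37 C.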

[2] = target: Acetylcholinesterase (Homo sapiens) (UniProt P22303); test: Acetylcholinesterase (AChE) small molecule antagonists: enzyme-based qHTS assay (AID 1347397); conditions: Potency: AChE enzyme activity inhibition; outcome: AChE enzyme activity inhibition; note: nearly all actives have a fitted effect of over 55% in size; note: potency is the fitted concentration of half-maximal effect
Summary of the method: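 Recombinant human AChE, dispensed at 50 mU/mL, was preincubated with Tox21 10K compounds or DMSO vehicle for 30 min at room temperature. DTNB plus acetylthiocholine was then added, and thiocholine was measured colorimetrically after a further 10 min.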

[3] = target: Acetylcholinesterase (Homo sapiens) (UniProt P22303); test: Acetylcholinesterase (AChE) small molecule antagonists: fluorescence cell-based qHTS assay (AID 1347398); conditions: Potency: AChE activity; outcome: AChE activity; note: nearly all actives have a fitted effect of over 50% in size; note: potency is the fitted concentration of half-maximal effect
Summary of the method: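 Human SH-SY5Y cells were plated overnight at 37 C, exposed to compound for 30 min at 37 C, 5% CO2, then given acetylthiocholine plus Thiolite Green for 40 min at room temperature; thiocholine fluorescence (Ex/Em 490/520 nm) reports endogenous AChE activity.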

[4] = target: Acetylcholinesterase (Homo sapiens) (UniProt P22303); test: Acetylcholinesterase (AChE) small molecule antagonists: enzyme-based qHTS assay with human liver microsomes (AID 1347399); conditions: Potency: qHTS inhibition; outcome: qHTS inhibition; note: nearly all actives have a fitted effect of over 60% in size
Summary of the method: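 Recombinant human AChE (50 mU/mL in the enzyme mix) and human liver microsomes (0.25 mg/mL final) were preincubated with compound and NADPH (0.25 mg/mL final) for 30 min at 37 C. Acetylthiocholine/DTNB was then added; thiocholine was read colorimetrically after 10 min at room temperature.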
% is set by controls: 0 for no effect and ±100 for the full control effect.

Chain of Acetylcholinesterase (Homo sapiens) (P22303 whole entry, looked up): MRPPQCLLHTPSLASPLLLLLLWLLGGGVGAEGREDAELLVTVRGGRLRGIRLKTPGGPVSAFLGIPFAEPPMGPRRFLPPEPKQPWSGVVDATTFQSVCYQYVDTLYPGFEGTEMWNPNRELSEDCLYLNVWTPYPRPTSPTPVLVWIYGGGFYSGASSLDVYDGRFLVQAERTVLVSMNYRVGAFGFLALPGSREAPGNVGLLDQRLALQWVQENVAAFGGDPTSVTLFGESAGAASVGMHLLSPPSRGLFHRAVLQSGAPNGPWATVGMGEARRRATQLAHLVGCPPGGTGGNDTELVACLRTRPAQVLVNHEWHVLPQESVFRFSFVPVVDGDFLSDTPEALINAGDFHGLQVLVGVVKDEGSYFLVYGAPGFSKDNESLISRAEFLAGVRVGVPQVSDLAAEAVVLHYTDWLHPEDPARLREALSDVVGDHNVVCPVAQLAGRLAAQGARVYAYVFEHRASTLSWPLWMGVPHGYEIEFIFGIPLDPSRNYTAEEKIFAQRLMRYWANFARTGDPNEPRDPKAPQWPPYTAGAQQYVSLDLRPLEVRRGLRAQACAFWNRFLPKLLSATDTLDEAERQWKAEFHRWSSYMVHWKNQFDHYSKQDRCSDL

Cc1cc(C(C)(C)C)c(O)c(C)c1Cn1c(=O)n(Cc2c(C)cc(C(C)(C)C)c(O)c2C)c(=O)n(Cc2c(C)cc(C(C)(C)C)c(O)c2C)c1=O
inactive: Potency [1] | Potency [2] | Potency [3] | Potency [4]

Cc1ccc(C)c(O)c1
inactive: Potency [1] | Potency [2] | Potency [3] | Potency [4]

CCOC=C(C(=O)OCC)C(=O)OCC
inactive: Potency [1] | Potency [2] | Potency [3] | Potency [4]

Cc1c(C)c2c(c(C)c1O)CCC(C)(COc1ccc(CC3SC(=O)NC3=O)cc1)O2 (stereo not given)
inactive: Potency [1] | Potency [2] | Potency [3] | Potency [4]

CC(C)c1ccc(O)c(C(C)C)c1
inactive: Potency [1] | Potency [2] | Potency [3] | Potency [4]

C1CN(SSN2CCOCC2)CCO1
inactive: Potency [1] | Potency [2] | Potency [3] | Potency [4]

C=COCC(C)C
inactive: Potency [1] | Potency [2] | Potency [3] | Potency [4]

N#Cc1cc2ccccc2c2ccccc12
inactive: Potency [1] | Potency [2] | Potency [3] | Potency [4]

N#Cc1ccccc1
inactive: Potency [1] | Potency [2] | Potency [3] | Potency [4]

C=Cc1c(C)c2cc3[nH]c(cc4nc(cc5nc(cc1[nH]2)C(C)=C5CCC(=O)O)C(CCC(=O)O)=C4C)c(C)c3C=C
inactive: Potency [1] | Potency [2] | Potency [3] | Potency [4]

O=C(O)O
inactive: activity, negative = inhibition [1] -0.194% [at 10.5 µM] | activity change, negative = inhibition [2] 0.136% [at 10.5 µM] | activity change, negative = inhibition [3] 2.47% [at 10.5 µM] | activity change, negative = inhibition [4] -6.48% [at 10.5 µM]

C=Cc1ccc(OC(C)=O)cc1
inactive: Potency [1] | Potency [2] | Potency [3] | Potency [4]

c1cnc2cc3c(cc2n1)C1CNCC3C1
inactive: Potency [1] | Potency [2] | Potency [3] | Potency [4]

CC1=CCC2CC1C2(C)C (stereo not given)
inactive: Potency [1] | Potency [2] | Potency [3] | Potency [4]

Nc1cc([N+](=O)[O-])ccc1Cl
inactive: Potency [1] | Potency [2] | Potency [3] | Potency [4]

CCNc1nc(NC(C)(C)C)nc(OC)n1
inactive: Potency [1] | Potency [2] | Potency [3] | Potency [4]

C=COCCCCO
inactive: Potency [1] | Potency [2] | Potency [3] | Potency [4]

CCCCOC(=O)c1ccccc1
inactive: Potency [1] | Potency [2] | Potency [3] | Potency [4]

CCC(C)C(C)=O (stereo not given)
inactive: Potency [1] | Potency [2] | Potency [3] | Potency [4]

CC1=NN(c2ccccc2)C(=O)C1
5.06 µM (active) and inactive: Potency [3]
inactive: Potency [1] | Potency [4]
35.8 µM (active) and inactive: Potency [2]

C/C=C/C(=O)N(CC)c1ccccc1C
inactive: Potency [1] | Potency [2] | Potency [3] | Potency [4]

c1ccc(-c2ccccn2)nc1
inactive: Potency [1] | Potency [2] | Potency [3] | Potency [4]

CC(=O)OCC(=O)[C@@]1(O)CCC2C3CCC4=CC(=O)CC[C@]4(C)C3[C@@H](O)C[C@@]21C (stereo not given in full)
inactive: Potency [1] | Potency [2] | Potency [3] | Potency [4]

CC(C)OC(=O)CCC(=O)OC(C)C
inactive: Potency [1] | Potency [2] | Potency [3] | Potency [4]

CC(=O)OC[C@H]1O[C@@H](n2ncc(=O)[nH]c2=O)[C@H](OC(C)=O)[C@@H]1OC(C)=O
inactive: Potency [1] | Potency [2] | Potency [3] | Potency [4]

CCc1c(C(=O)O)c(=O)cnn1-c1ccc(Cl)cc1
inactive: Potency [1] | Potency [2] | Potency [3] | Potency [4]

CNC[C@H](O)c1ccc(O)c(O)c1
inactive: outcome [1] | outcome [2] | outcome [3] | outcome [4]

CCc1ccc(CCOc2ccc(CC3SC(=O)NC3=O)cc2)nc1 (stereo not given)
inactive: Potency [1] | Potency [2] | Potency [3] | Potency [4]

c1cc(C(c2ccc(OCC3CO3)cc2)C(c2ccc(OCC3CO3)cc2)c2ccc(OCC3CO3)cc2)ccc1OCC1CO1 (stereo not given)
inactive: Potency [1] | Potency [2] | Potency [3] | Potency [4]

O=C(O)c1ccc(S(=O)(=O)O)cc1C(=O)O
inactive: Potency [1] | Potency [2] | Potency [3] | Potency [4]
